The source made the active and inactive calls. How the source made its calls: active means hit-call score of the fitted dose curve at least 0.9, where 1 is the maximum; inactive means score below 0.9.
Target: human Dopamine Transporter (DAT), SLC6A3 (gene 6531) (UniProt Q01959)
Assay: ERF_FR_TR_hSLC6A3: Eurofins (ERF) Radioligand Binding LeadHunter Assay for human Dopamine Transporter (DAT) Antagonism, conducted at France lab site
Description: ERF_FR_TR_hSLC6A3 is a biochemical, single-readout assay that uses extracted gene-proteins in a cell-free assay. Measurements were taken 2 hour after chemical dosing in a 96-well plate. See DAT Human Dopamine Transporter Binding (Antagonist Radioligand) Assay, Cerep.ERF_FR_TR_hSLC6A3 is an assay component calculated from the ERF_FR_TR_hSLC6A3 assay. It is designed to measure radioligand binding using a type of binding reporter as detected by scintillation counting with radiometry technology.Data from the assay component ERF_FR_TR_hSLC6A3 was analyzed at the assay endpoint, ERF_FR_TR_hSLC6A3, in the positive analysis fitting direction relative to DMSO as the negative control and baseline of activity. Using a type of binding reporter, loss-of-signal activity can be used to understand changes in binding as they relate to gene SLC6A3. To generalize the intended target to other relatable targets, this assay endpoint is annotated to the transporter intended target family, where the subfamily is SLC6 / Monoamine.
Human cells are incubated for 120 minutes at 4C with [3H]BTCP (4 nM) ligand and BTCP as control inhibitor. Test Sample Requirements: Minimum for 1) Screen: 60 ul of 10 mM stock -OR- 1 mg (pre-weighed) for 10 uM final testing. 2) Dose Response: 90 ul of 10 mM stock -OR- 1 mg (pre-weighed) for a top concentration at 10 uM.

human Dopamine Transporter (DAT), SLC6A3 (gene 6531), sequence (Q01959 whole entry, looked up): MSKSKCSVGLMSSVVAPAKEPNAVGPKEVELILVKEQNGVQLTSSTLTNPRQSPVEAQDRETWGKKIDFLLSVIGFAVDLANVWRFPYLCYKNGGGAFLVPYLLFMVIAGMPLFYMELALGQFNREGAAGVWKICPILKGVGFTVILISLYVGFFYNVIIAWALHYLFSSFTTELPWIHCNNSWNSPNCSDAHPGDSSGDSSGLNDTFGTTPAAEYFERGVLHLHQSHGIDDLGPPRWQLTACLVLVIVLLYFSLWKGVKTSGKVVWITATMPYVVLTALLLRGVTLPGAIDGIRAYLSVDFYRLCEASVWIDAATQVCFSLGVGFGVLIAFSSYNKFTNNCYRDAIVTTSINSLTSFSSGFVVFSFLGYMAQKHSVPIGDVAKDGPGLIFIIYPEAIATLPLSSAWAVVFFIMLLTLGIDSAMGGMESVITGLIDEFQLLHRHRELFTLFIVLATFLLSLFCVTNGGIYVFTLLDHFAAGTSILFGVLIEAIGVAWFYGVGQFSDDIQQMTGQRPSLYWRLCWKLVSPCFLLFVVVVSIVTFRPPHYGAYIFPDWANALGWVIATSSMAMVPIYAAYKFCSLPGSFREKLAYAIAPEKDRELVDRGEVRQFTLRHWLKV

| Structure (SMILES) | AC50 |
| --- | --- |
| O=C(/C=C/c1ccc(O)cc1)CC(=O)/C=C/c1ccc(O)cc1 | 2890 nM (active) |
| COc1cc(CCC(=O)CC(=O)CCc2ccc(O)c(OC)c2)ccc1O | 2970 nM (active) |
